Measured values from PubChem BioAssay (NCI).
About 83,000 compounds went through this panel and 20% of them were active in at least one assay; those are over-represented in the sample as a whole.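 The test compound was applied at a single concentration to cells in 96-well plates for 48 hours, and percent growth was recorded.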 Values without a mark were called inactive. Active and inactive are the calls of the source. The calls were made as follows: active = growth percent below 10; inactive = the rest.

tested on: RXF 393 renal; assay: NCI-60 one-dose screen, 48 h (100 = growth as untreated, 0 = no growth, -100 = all killed); settings: 10 µM unless noted

Compound	growth
CCOc1cccc(/C(N)=N/C(N)=N/c2nc3ccccc3s2)c1	110%
O=C(CCl)Nc1ccc(NC(=O)c2cc(Cl)ccc2O)c(Cl)c1	87.4%
Clc1ccc(CSc2nnc(-c3ccc(Cl)cc3)n2-c2ccccc2)cc1	57.1%
CC(C)(C)OC(=O)NCc1ccc(CNc2c([N+](=O)[O-])cnc3ccccc23)cc1	105%
NS(=O)(=O)c1ccc(Nc2nc(N/N=C/c3ccc4c(c3)OCO4)nc(Nc3ccccc3)n2)cc1	22.4%
Cc1cc(=O)oc2cc(OCCCOc3ccc(/C=C/C(=O)Nc4ccc(Br)cc4)cc3)ccc12	57.8%
CNC(=O)c1cc(N2CCc3cc(NC(=O)Nc4ccc(N5CCOCC5)c(C(F)(F)F)c4)ccc32)ccn1	-6.79% (active)
